# Assay results as given in PubChem BioAssay (EPA / NIEHS).
# Records with an inconclusive call do not appear. Activity calls are given as the source filed them. How the source made its calls, unless noted: active means hit-call score of the fitted dose curve at least 0.9, where 1 is the maximum; inconclusive means response in the unintended direction; inactive means score below 0.9.
# What was measured:
# [1] = test system: Sodium/Iodide Symporter (NIS), SLC5A5 (gene 6528); assay: CPHEA_Stoker_NIS_Inhibition_RAIU: CPHEA's Radioactive Iodide Uptake (RAIU) Assay for Sodium/Iodide Symporter (NIS) Inhibition, Stoker and Laws Labs (AID 2283841)
# Outline: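 Iodide uptake through human NIS is measured in an engineered HEK293T line. Cells take up 125I (329pM final) for 2 hours at room temperature alongside chemicals at 0.001–100uM. Retained radioactivity is counted, and the signal is expressed against DMSO controls.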
# [2] = CPHEA_Stoker_NIS_Cytotoxicity: Cytotoxicity Assessment for CPHEA's Radioactive Iodide Uptake (RAIU) Assay for Sodium/Iodide Symporter (NIS) Inhibition, Stoker and Laws Labs (AID 2283897);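 on AC50: active means loss of ATP signal versus DMSO meaning cytotoxicity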
# Outline: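 ATP luminescence (Cell Titer Glo) measured viability, with loss of signal normalized to DMSO controls. Cells: hNIS-HEK293T-EPA, seeded 40 hours prior. Dosing: 0.001–100uM, 2 hours, room temperature, uptake buffer pH 7.4.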
# [3] = molecular target: Nuclear receptor subfamily 1 group I member 2 (Mus musculus) (UniProt O54915); assay: ATG_mPXR_XSP2: Attagene TRANS-FACTORIAL Multi-Species (XSP1) HepG2 Assay for mouse Pregnane X Receptor (PXR) (AID 2283831)
# Outline: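 Transient HepG2 transfection, multiplexed GAL4-UAS reporters, NR-GAL4 chimeras. 24 h compound exposure. Readout: reporter mRNA, RT-PCR, fluorescent capillary electrophoresis; positive direction vs DMSO baseline.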
# [4] = molecular target: zebrafish Thyroid Hormone Receptor alpha (TRa), thraa (gene 30670) (UniProt Q98867); assay: ATG_zfTRa_XSP2: Attagene TRANS-FACTORIAL Multi-Species (XSP1) HepG2 Assay for zebrafish Thyroid Hormone Receptor alpha (TRa) (AID 2283832);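 further: actives raise zebrafish TRa-Gal4 reporter transcript above DMSO baseline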
# Outline: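 HepG2, transient MRTU transfection, exogenous NR-Gal4 chimeras; 24 h dosing; mRNA readout via RT-PCR/CE fluorescence; positive direction vs DMSO.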
# [5] = test system: turtle Thyroid Hormone Receptor, alpha (TRa), gene 101949057; assay: ATG_trTRa_XSP2: Attagene TRANS-FACTORIAL Multi-Species (XSP1) HepG2 Assay for turtle Thyroid Hormone Receptor, alpha (TRa) (AID 2283834);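 further: hits raise reporter mRNA over the DMSO baseline so AC50 marks activators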
# Procedure: (§1) ATG_XSP2_multi-species_TRANS is a cell-based, multiplexed assay created by modifying the existing Attagene TRANS-FACTORIAL system to include a panel of nuclear receptors from some or all the following species: human (Homo sapiens), mouse (Mus musculus), frog (Xenopus laevis), zebrafish (Danio rerio), chicken (Gallus gallus), and turtle (Chrysemys picta). The ECOTOX-FACTORIAL format uses HepG2, a human liver cell line, with measurements taken at 24 hours after chemical dosing in a 24-well plate. Xsp2 included 3 nM 6-alpha-fluorotestosterone and 1.5 nM norgestrel to stimulate the androgen receptor.ATG_trTRa_XSP2 is one of 29 assay components measured or calculated from the ATG_XSP2_multi-species_TRANS assay. It is designed to make measurements of mRNA induction, a form of inducible reporter, as detected with fluorescence intensity signals by Reverse transcription polymerase chain reaction (RT-PCR) and Capillary electrophoresis technology.The assay endpoint ATG_trTRa_XSP2 was analyzed in the positive analysis fitting direction relative to DMSO as the negative control and baseline of activity. […] Furthermore, this assay endpoint can be referred to as a primary readout, because this assay has produced multiple assay endpoints where this one serves a reporter gene function. […]
# [6] = ATG_M_61_XSP2: Attagene TRANS-FACTORIAL Multi-Species (XSP2) HepG2 Assay for M61 Transcription Factor (Internal Marker) (AID 2283835; active means hit-call score of the fitted dose curve at least 0.9, where 1 is the maximum; inactive means score below 0.9;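 further: reporter mRNA of an internal background marker read by RT-PCR and capillary electrophoresis; active means a rise in signal above the DMSO baseline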)
# Outline: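 Transient MRTU transfection of human HepG2; 24 h chemical dosing with 3 nM 6-alpha-fluorotestosterone + 1.5 nM norgestrel added for AR stimulation. RNA isolated, RT, PCR, FAM-labelled, HpaI cut, CE read. Positive direction vs DMSO.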
# [7] = molecular target: zebrafish Thyroid Hormone Receptor beta (TRb), thrb (gene 30607) (UniProt Q9PVE4); assay: ATG_zfTRb_XSP2: Attagene TRANS-FACTORIAL Multi-Species (XSP1) HepG2 Assay for zebrafish Thyroid Hormone Receptor beta (TRb) (AID 2283836)
# Procedure: as §1, with “receptor.ATG_zfTRb_XSP2” for “receptor.ATG_trTRa_XSP2”, “ATG_zfTRb_XSP2” for “ATG_trTRa_XSP2”
# [8] = molecular target: human Thyroid hormone Receptor beta (TRb), THRB (gene 7068) (UniProt P10828); assay: ATG_hTRb_XSP2: Attagene TRANS-FACTORIAL Multi-Species (XSP2) HepG2 Assay for human Thyroid hormone Receptor beta (TRb) (AID 2283840);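 further: actives raise reporter mRNA so potency reflects agonist-like gain of signal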
# Outline: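 Read-out: reporter mRNA induction (RT-PCR, 6-FAM labeling, capillary electrophoresis), gain-of-signal relative to DMSO baseline. Transiently transfected HepG2 TRANS multiplex (NR-Gal4 chimeras, GAL4-UAS reporters), 24 h chemical exposure; medium contained 3 nM 6-alpha-fluorotestosterone plus 1.5 nM norgestrel.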
# [9] = CEETOX_H295R_11DCORT_noMTC: CeeTox H295R High-throughput Steroidogenesis Assay for 11-Deoxycortisol (11DCORT), maximum tolerated concentration (MTC) filtered results only (AID 2283911; active means hit-call score of the fitted dose curve at least 0.9, where 1 is the maximum; inactive means score below 0.9); conditions: actives raise or lower the signal
# Outline: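 H295R, OECD 456-based; 10 uM forskolin 48 h → compound (0.1% DMSO) 48 h → medium extracted, 11DCORT by LC-MS/MS. Gain/loss vs DMSO control, all concentrations kept regardless of MTT viability.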
# [10] = CEETOX_H295R_OHPREG_noMTC: CeeTox H295R High-throughput Steroidogenesis Assay for OH-Pregnenolone (OHPREG), maximum tolerated concentration (MTC) filtered results only (AID 2283912; active means hit-call score of the fitted dose curve at least 0.9, where 1 is the maximum; inactive means score below 0.9); conditions: actives raise or lower the signal
# Outline: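 H295R; 10 uM forskolin 48 h pre-stim; test cpd in DMSO (0.1% final) 48 h; media MTBE-extracted, HPLC-MS/MS for OH-pregnenolone; bidirectional fit vs DMSO; no MTC (MTT) filtering.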
# Chain of zebrafish Thyroid Hormone Receptor alpha (TRa), thraa (gene 30670) (Q98867 whole entry, looked up, the tested form may be a part): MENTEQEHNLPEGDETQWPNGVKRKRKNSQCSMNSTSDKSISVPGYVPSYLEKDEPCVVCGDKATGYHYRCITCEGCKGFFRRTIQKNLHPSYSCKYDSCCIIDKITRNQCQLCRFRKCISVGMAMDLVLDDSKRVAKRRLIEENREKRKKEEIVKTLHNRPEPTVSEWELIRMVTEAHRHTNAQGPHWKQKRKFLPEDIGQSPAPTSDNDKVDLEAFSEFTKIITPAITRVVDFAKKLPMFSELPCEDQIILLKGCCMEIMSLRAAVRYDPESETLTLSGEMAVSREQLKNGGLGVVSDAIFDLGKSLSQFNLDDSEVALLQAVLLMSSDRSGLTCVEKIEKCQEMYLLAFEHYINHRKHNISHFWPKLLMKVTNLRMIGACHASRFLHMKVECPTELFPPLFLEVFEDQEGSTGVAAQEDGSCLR
# Chain of zebrafish Thyroid Hormone Receptor beta (TRb), thrb (gene 30607) (Q9PVE4 whole entry, looked up): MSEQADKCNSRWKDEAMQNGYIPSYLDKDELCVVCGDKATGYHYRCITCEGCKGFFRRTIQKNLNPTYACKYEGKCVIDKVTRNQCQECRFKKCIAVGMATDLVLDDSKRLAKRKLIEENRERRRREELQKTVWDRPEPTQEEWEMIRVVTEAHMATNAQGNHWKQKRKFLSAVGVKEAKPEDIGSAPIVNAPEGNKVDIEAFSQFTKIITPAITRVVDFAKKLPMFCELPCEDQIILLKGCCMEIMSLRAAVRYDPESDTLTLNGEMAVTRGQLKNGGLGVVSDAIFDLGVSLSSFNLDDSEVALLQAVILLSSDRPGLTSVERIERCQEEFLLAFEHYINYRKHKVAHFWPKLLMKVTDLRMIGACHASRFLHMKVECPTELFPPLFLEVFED
# Chain of human Thyroid hormone Receptor beta (TRb), THRB (gene 7068) (P10828 whole entry, looked up, the tested form may be a part): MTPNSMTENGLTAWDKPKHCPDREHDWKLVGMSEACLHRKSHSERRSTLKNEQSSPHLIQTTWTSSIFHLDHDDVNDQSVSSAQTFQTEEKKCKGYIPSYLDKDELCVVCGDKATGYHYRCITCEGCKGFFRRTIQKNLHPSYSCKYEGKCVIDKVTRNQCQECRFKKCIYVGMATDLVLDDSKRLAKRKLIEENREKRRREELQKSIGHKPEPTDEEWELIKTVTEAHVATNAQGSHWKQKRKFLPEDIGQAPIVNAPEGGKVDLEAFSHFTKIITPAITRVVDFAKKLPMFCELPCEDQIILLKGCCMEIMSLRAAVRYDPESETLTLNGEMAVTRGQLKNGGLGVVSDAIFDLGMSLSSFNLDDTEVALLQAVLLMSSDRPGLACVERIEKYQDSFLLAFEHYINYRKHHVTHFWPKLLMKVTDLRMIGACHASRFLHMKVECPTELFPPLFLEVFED
# Chain of Nuclear receptor subfamily 1 group I member 2 (Mus musculus) (O54915 whole entry, looked up, the tested form may be a part): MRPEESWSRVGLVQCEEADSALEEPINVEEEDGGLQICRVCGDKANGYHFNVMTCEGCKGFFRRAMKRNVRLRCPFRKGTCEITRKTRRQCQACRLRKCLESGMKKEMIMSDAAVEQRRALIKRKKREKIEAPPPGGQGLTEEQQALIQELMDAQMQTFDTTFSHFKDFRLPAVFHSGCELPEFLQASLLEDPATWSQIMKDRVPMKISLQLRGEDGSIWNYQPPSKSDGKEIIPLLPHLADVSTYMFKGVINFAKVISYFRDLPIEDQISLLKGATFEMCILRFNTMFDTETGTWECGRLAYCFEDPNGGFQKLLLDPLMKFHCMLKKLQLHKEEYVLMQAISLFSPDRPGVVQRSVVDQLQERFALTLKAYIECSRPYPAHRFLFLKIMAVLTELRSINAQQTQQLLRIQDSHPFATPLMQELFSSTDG
compound,measurement,setting,value
Cc1[nH]nc2c1N=C(c1ccccc1Cl)c1cc([N+](=O)[O-])ccc1N2,outcome,[1],inactive
same,outcome,[2],inactive
CN(CCO)S(=O)(=O)C(F)(F)C(F)(F)C(F)(F)C(F)(F)C(F)(F)C(F)(F)C(F)(F)C(F)(F)F,outcome,[1],inactive
C[C@]12CC[C@@H]3c4ccc(O)cc4CC[C@H]3[C@@H]1C[C@@H](O)[C@@H]2O,outcome,[3],inactive
same,outcome,[4],inactive
same,outcome,[5],inactive
same,outcome,[6],inactive
same,outcome,[7],inactive
same,outcome,[8],inactive
NC(=NCCCCCCN=C(N)/N=C(\N)Nc1ccc(Cl)cc1)/N=C(\N)Nc1ccc(Cl)cc1,outcome,[1],inactive
same,AC50,[2],87 µM (active)
O=C(O)C(F)(F)OC(F)(F)C(F)(F)OC(F)(F)C(F)(F)OC(F)(F)C(F)(F)C(F)(F)C(F)(F)F,outcome,[1],inactive
Cc1cc(C(C)(C)C)c(O)c(C(C)(C)C)c1,outcome,[1],inactive
same,outcome,[2],inactive
CCCCc1oc2ccccc2c1C(=O)c1cc(I)c(OCCN(CC)CC)c(I)c1,outcome,[2],inactive
O=C(O)C(=O)O,outcome,[1],inactive
same,outcome,[2],inactive
O=C(O)CCC(F)(F)C(F)(F)C(F)(F)C(F)(F)C(F)(F)F,outcome,[1],inactive
CCCCCCc1ccc(N)cc1,outcome,[1],inactive
same,outcome,[2],inactive
Cc1cc(Cc2cc(C)cc(C(C)(C)C)c2O)c(O)c(C(C)(C)C)c1,outcome,[1],inactive
same,outcome,[2],inactive
NCCN,AC50,[1],4.18 µM (active)
same,outcome,[2],inactive
CCCCCCCCCCCC,outcome,[1],inactive
same,outcome,[2],inactive
CC(C)c1c(C(=O)Nc2ccccc2)c(-c2ccccc2)c(-c2ccc(F)cc2)n1CC[C@@H](O)C[C@@H](O)CC(=O)O,outcome,[1],inactive
same,outcome,[2],inactive
O=C1OC2(c3ccccc31)c1cc(I)c(O)c(I)c1Oc1c2cc(I)c(O)c1I,AC50,[1],0.248 µM (active)
same,outcome,[2],inactive
CCCCC(CC)C(=O)O (configuration not stated),outcome,[1],inactive
same,outcome,[2],inactive
C/C=C/C(=O)C1=C(C)CCCC1(C)C,outcome,[9],inactive
same,outcome,[10],inactive
OCC(F)(F)C(F)(F)C(F)(F)C(F)(F)C(F)(F)C(F)(F)C(F)(F)C(F)(F)C(F)(F)C(F)(F)C(F)(F)F,outcome,[1],inactive
O=C(CC(=O)C(F)(F)C(F)(F)C(F)(F)F)c1cccs1,AC50,[1],13.5 µM (active)
O=C(CCCN1CCC(O)(c2ccc(Cl)cc2)CC1)c1ccc(F)cc1,outcome,[2],inactive
